Compound activity as filed in PubChem.
NS1 inh: inhibitors of influenza NS1 protein function. Potency, µM (series often up to 46.1 µM). 0.4% of 270,000 active. AID 2326; also: actives are rising curves; nearly all actives have a fitted effect of over 50% in size
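Recovery from NS1-induced slow growth read by OD600 in budding yeast switched to galactose assay medium (pH 6.0, -URA) at 1:100 dilution. Compound 23 nl per well; the matching strain lacking NS1 serves as control.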
Cycloheximide cs: affects cycloheximide protein synthesis inhibition readout, counter-screen. cell reporter, cycloheximide protein synthesis inhibition counterscreen. max response, %. 12% of 300,000 active; in the data active = max response mostly above about 13%, no sharp cut-off; inactive = mostly below about 14%; also: read at 38.3 µM for the half of the compounds with a filed dose
SARS PLpro yeast: SARS-CoV PLP inhibition in yeast; S. cerevisiae expressing SARS-CoV PLpro, growth rescue; Potency, µM (doses to about 32.9 µM), hits mostly activators; 0.19% of 330,000 active; also: nearly all actives have a fitted effect of over 55% in size
Shiga toxin inh: blocks Shiga toxin action in Vero cells | Vero cells, Shiga toxin protein synthesis inhibition reporter | 9.2% of 290,000 active | inhibition, % at 38.7 µM; in the data active = inhibition mostly above about 28%, no sharp cut-off; inactive = mostly below about 43%
Of the large screens only hits and unclear results are named; the others gave an inactive call. Compounds with a hit are over-represented: about 12% of the library has one in this group of screens. Unless noted, calls follow the shape of the full dose curve.

CCc1ccccc1NC(=O)CNC(=O)CNC(=O)Cc1ccccc1	none (no result: NS1 inh, Cycloheximide cs, Shiga toxin inh)
Cc1nc(-c2cc(-c3ccc(Cl)cc3)no2)cs1	Cycloheximide cs 52.3, Shiga toxin inh 83.2
Cc1cc(C)nc(NC(=O)/C=C/c2ccc(Cl)cc2Cl)c1	Cycloheximide cs 41.0, Shiga toxin inh 81.2
CCOC(=O)C1Oc2ccccc2C(c2ccc(F)cc2)=C1C(=O)OC (stereo not drawn)	none (no result: NS1 inh)
O=C(Cn1nc2ccccc2n1)N/N=C/c1ccc(F)cc1	none
COc1cc(/C=C2\SC(=Nc3ccccc3OC)NC2=O)ccc1O	Cycloheximide cs 16
O=C(NCc1ccc(F)cc1)N1CCc2ccccc2C1	Cycloheximide cs 36.3
Cc1cccc(Nc2ccc(C(=O)N3CCOCC3)cn2)c1	Cycloheximide cs 46, Shiga toxin inh 66
CC(=O)O[C@@H]1[C@H]2[C@@H](C[C@@H](C)[C@@H]3CCC(=O)[C@@]13C)OC(=O)[C@@H]2C	Cycloheximide cs 18
Cc1ccc2nc(-c3ccc(NC(=S)NC4CC(C)(C)NC(C)(C)C4)cc3)sc2c1	none (no result: NS1 inh)
CCn1cc(C(=O)NCC(=O)NCCCN2CCOCC2)c(=O)c2cc3c(cc21)OCO3	none
CCOCC(O)CNC(=O)c1ccc2nc(Cc3ccc(OC)c(OC)c3)oc2c1 (stereo not drawn)	none
NS(=O)(=O)c1cccc(NC(=O)COC(=O)/C(=C/c2cccs2)c2cccs2)c1	none
CC1(NC(=O)CC(c2ccccc2)(c2ccccc2)c2ccccc2)CCN(Cc2ccc(-c3ccccc3)cc2)C1=O (stereo not drawn)	none (no result: NS1 inh, Cycloheximide cs, Shiga toxin inh)
COc1cc(/C=N/Nc2nc3ccccc3[nH]2)ccc1O	Cycloheximide cs 37, Shiga toxin inh 33
O=C(CSc1nc2ncccc2[nH]1)Nc1ccc2c(c1)OCO2	none
NNC(=O)[C@@H](O)[C@H](O)C(=O)NN	none (no result: Cycloheximide cs, SARS PLpro yeast, Shiga toxin inh)
COc1ccccc1C(=O)C1CCCN(C(=O)c2ccco2)C1 (stereo not drawn)	none
CN1CCN(NC(=S)NC(C)(C)CC(C)(C)C)CC1	none (no result: NS1 inh)
COc1ccc(Cc2nc3ccc(C(=O)N(C)Cc4cc(C)[nH]n4)cc3o2)cc1OC	none
COc1ccc(Nc2nccc(OC)c2C#N)cc1	none
Cc1ccc(CNC(=O)CC2(CC3=NS(=O)(=O)c4ccccc4N3)CCCC2)cc1	Cycloheximide cs 8.5
O=C(NCCc1ccccc1)c1n[nH]c(=O)c2ccccc12	Cycloheximide cs 26.6
CC(CNC(=O)c1cc(COc2c(F)cccc2F)on1)Oc1cccnc1 (stereo not drawn)	none
O=C(Nc1nc(-c2ccc([N+](=O)[O-])cc2)cs1)c1c(F)cccc1F	none
N/C(=N\OC(=O)/C=C/c1ccccc1Cl)c1cccnc1	Cycloheximide cs 63, Shiga toxin inh 112
COc1ccccc1NC(=O)/C(C#N)=C/c1ccc(OCCN2CCOCC2)c(OC)c1	none
COc1cc(OC)cc(C(=O)OCc2cc3ccccc3[nH]c2=O)c1	none
C=C(C)COc1ccc(-c2ncncc2Oc2ccc(OC)cc2)c(O)c1	Cycloheximide cs 28, Shiga toxin inh 85
Clc1ccc(OCc2noc(-c3ccsc3)n2)c(Cl)c1	Cycloheximide cs 50, Shiga toxin inh 130
COCCNC(=O)/C(C#N)=C/c1ccc(C(=O)O)cc1	none (no result: NS1 inh)
CCOc1ccc(/C=N/NC(=O)c2ccccc2NC(=O)c2ccc(OC)cc2)cc1	Cycloheximide cs 60, Shiga toxin inh 45
COc1ccc(C2Nc3ccccc3NC3=C2C(=O)CC(C)(C)C3)cc1O (stereo not drawn)	Cycloheximide cs 24.3, Shiga toxin inh 70.4
CC/C(=C(/c1ccccc1)c1ccc(OCCN(C)C)cc1)c1ccccc1	none (no result: NS1 inh, SARS PLpro yeast)
Cc1cnc(NC(=O)Cc2c[nH]c3ccccc23)s1	Cycloheximide cs 67.1
CS(=O)(=O)c1ccc(Cl)c(NC(=O)CSc2n[nH]c(-c3cccs3)n2)c1	none (no result: NS1 inh, Cycloheximide cs, Shiga toxin inh)
Cc1ccccc1NC(=O)C(=O)Nc1ccccc1C	Cycloheximide cs 23, Shiga toxin inh 49
O=C(Nc1ccc(C(F)(F)F)cn1)Nc1cccs1	Cycloheximide cs 26, Shiga toxin inh 35
C/C(=N\NC(=O)c1cccc([N+](=O)[O-])c1)c1cccs1	Shiga toxin inh 39
Clc1cccc(/C(Cc2nc3ccccc3[nH]2)=N\Nc2ccccc2)c1	Cycloheximide cs 54, Shiga toxin inh 55 (no result: SARS PLpro yeast)
Cc1ccc(/C=C/C(=O)Nc2cc(C)on2)cc1	Cycloheximide cs 58, Shiga toxin inh 62
COc1ccc(S(=O)(=O)Nc2ccc3c(c2)OCO3)cc1C	none
CC1CCCN(c2ccc(C(=O)NCc3ccco3)cc2[N+](=O)[O-])C1 (stereo not drawn)	Shiga toxin inh 60.0
CCn1cc(S(=O)(=O)NCc2ccc3c(c2)OCO3)cn1	none
COc1cc(/C=C2\COC/C(=C\c3ccc(O)c(OC)c3)C2=O)ccc1O	Cycloheximide cs 33, Shiga toxin inh 37
FC(F)(F)c1cccc(N2CCC(N=CN3CCCCCC3)=N2)c1	Cycloheximide cs 39, Shiga toxin inh 49 (no result: NS1 inh)
